# In PubChem BioAssay AID492993 (Johns Hopkins Ion Channel Center, 2010):
# The campaign covered roughly 4,900 compounds. About 200 (4.1%) were called active.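 Rule for the calls: active = thallium signal drop more than 5 SD beyond the mean of the no-compound control wells, seen in both duplicate plates; inactive = the rest.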 The list is a sample of the results.
# Molecular target: Inward rectifier potassium channel 2 (Mus musculus) (UniProt P35561)
# Test: mouse Kir2.1 channel inhibition, confirmation, selectivity assay for KCNK9 modulator project, cell-based, HEK293, thallium flux (AID 492993);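 for inhibition: signal is fluorescence rise after thallium addition divided by baseline fluorescence; plate controls were assay buffer only for no effect and full block by chlorpromazine control for full effect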
# Settings: Kir2.1 cells, FluxOR thallium flux fluorescence, at 10 µM; stronger effect = higher value
# Chain of Inward rectifier potassium channel 2 (Mus musculus) (P35561 whole entry, looked up): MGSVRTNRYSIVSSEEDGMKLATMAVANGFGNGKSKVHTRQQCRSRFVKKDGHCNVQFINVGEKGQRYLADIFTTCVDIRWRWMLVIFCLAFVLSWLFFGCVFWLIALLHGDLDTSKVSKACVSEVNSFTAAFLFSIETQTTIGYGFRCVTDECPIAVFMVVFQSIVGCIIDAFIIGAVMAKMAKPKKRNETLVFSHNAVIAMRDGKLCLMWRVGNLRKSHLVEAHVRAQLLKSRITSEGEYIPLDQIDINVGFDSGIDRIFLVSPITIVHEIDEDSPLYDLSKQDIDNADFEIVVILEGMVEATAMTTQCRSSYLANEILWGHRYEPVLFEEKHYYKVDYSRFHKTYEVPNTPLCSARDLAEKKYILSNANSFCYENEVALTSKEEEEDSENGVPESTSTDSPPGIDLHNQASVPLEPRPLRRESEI
row,Structure (SMILES),inhibition
1,CCOC(=O)C1=C(C)Nc2sc(C(=O)c3ccc(Br)cc3)c(N)c2C1c1ccc(C(=O)OC)cc1 (stereo not drawn),inactive
2,Cc1cc(C)cc(OCC(=O)Nc2cc(NC(=O)COc3cc(C)cc(C)c3)cc(C(=O)O)c2)c1,inactive
3,CCCN1C(=O)C(Cc2nc3ccccc3c(=O)n2-c2ccccc2)c2cc(C)ccc21 (stereo not drawn),inactive
4,Cc1ccc(SCC(=O)c2cc(C)c(OC(=S)N(C)C)c(C)c2)cc1,inactive
5,Cc1ccccc1CSc1nnc(CCCCCNC(=O)OC(C)(C)C)o1,inactive
6,COc1ccccc1C(c1nnnn1C(C)(C)C)N1CCN(Cc2ccccc2)CC1 (stereo not drawn),inactive
7,Cc1ccnc(N2CCN(C(=O)CSc3nc4ccccc4nc3N3CCCCC3)CC2)c1,inactive
8,COc1ccc(NC(=O)CN(C)CC(=O)Nc2cccc(C(F)(F)F)c2)cc1,inactive
9,Cc1ccc(C)c(NC(=S)NNC(=S)Nc2ccc(C(C)C)cc2)c1,inactive
10,COc1ccc(/C=C2\CCc3ccccc3C2=O)c(OC)c1OC,inactive
11,O=C1CC(NNc2ccccc2)C(=O)N1c1cccc(Cl)c1 (stereo not drawn),inactive
12,CCCCC(=O)Nc1ccccc1N1CCN(c2ccc(F)cc2)CC1,inactive
13,Clc1cccc(-c2nc3nc4ccccc4nc3n2Cc2ccco2)c1,inactive
14,Cc1ccc(C2=NN(C)c3nc4ccccc4n3C2)cc1,inactive
15,Cc1csc(Nc2ccc(Cl)cc2)[n+]1-c1ccc(Cl)cc1,inactive
16,Cc1ccc(C2=Nc3c(ccc4ccccc34)C(c3ccncc3)=NN2)cc1,inactive
17,CCn1cnc2scc(-c3ccc(C)c(C)c3)c2c1=O,inactive
18,O=C(Nc1nnc(SCc2ccc(Cl)cc2Cl)s1)C1COc2ccccc2O1 (stereo not drawn),inactive
19,CCCCCCCCn1c2c(c(=N)c3c1CCC3)CCCC2,84% (active)
20,c1ccc(C(c2ccccc2)N2CCN(Cc3nnnn3C3CCCCC3)CC2)cc1,inactive
21,Cc1ccc(NC2CCCN(C(=O)CCC3(C)CC3)C2)cc1C (stereo not drawn),inactive
22,Cc1ncoc1C(=O)N1CCCC(C(=O)c2ccc3c4c(cccc24)CC3)C1 (stereo not drawn),inactive
23,O=S(=O)(c1ccc(F)cc1)N1CCN(Cc2ccccc2C(F)(F)F)CC1,inactive
24,Cc1cc(C)cc(NC(=O)CSCc2cnn(-c3ccccc3)c2-n2cccc2)c1,43% (active)
25,COC(=O)Cn1cnc2scc(-c3ccc(C)c(C)c3)c2c1=O,inactive
26,Cc1ccc(OCc2cc(C(=O)N(C)CCc3ccccc3)no2)cc1C,inactive

row,Structure (SMILES),inhibition
1,CCCSc1nc(NCc2ccco2)c2c3c(sc2n1)COC(C)(CC)C3 (stereo not drawn),inactive
2,Cc1nc(N2CCN(c3ccccn3)CC2)c2c(C)c(C(=O)Nc3ccc(F)c(Cl)c3)sc2n1,inactive
3,CN(CCC(=O)Nc1cc(S(=O)(=O)N(C)C)ccc1Cl)CC(=O)Nc1ccc(F)cc1,inactive
4,COc1ccc(C(CCN(Cc2ccc(OC)c(OC)c2)C(=O)CCl)c2ccccc2)cc1 (stereo not drawn),inactive
5,CCC1(C)Cc2c(sc3[nH]c(=S)n(Cc4ccccc4)c(=O)c23)CO1 (stereo not drawn),inactive
6,CC1=C/C(=N\OS(=O)(=O)c2ccccc2)C=CC1=O,inactive
7,O=[N+]([O-])/C=C/c1ccc2c(ccn2Cc2ccccc2)c1,41.5% (active)
8,O=C(Nc1cc(Cl)cc(Cl)c1)C(NCCCO)c1ccccc1 (stereo not drawn),inactive
9,COc1ccccc1NC(=O)CSc1nc2sc(C)c(C)c2c(=O)n1Cc1ccco1,inactive
10,COc1ccccc1N1CCN(c2ncnc3sc(C)c(-c4ccccc4)c23)CC1,inactive
11,CCCCCCCCCCOC(=O)Cn1c(COc2ccc(C)cc2)[n+](C)c2ccccc21,60.5% (active)
12,O=C(Nc1ccc(S(=O)(=O)N2CCCCC2)cc1)C1CCN(C(=O)c2ccc(F)cc2)CC1,inactive
13,COC(=O)c1cccc(C(=O)N2CCCC(Nc3ccc4c(c3)OCCO4)C2)c1 (stereo not drawn),inactive
14,CC(C)(C)SCCSC1=CC(=O)CC(c2ccccc2)C1 (stereo not drawn),inactive
15,Cc1ccc(C(=O)c2c(NC(=O)c3ccccc3)sc(C)c2C)cc1,inactive
16,C=CCOc1ccc(/C=N/NC(=O)C(C)Sc2ccccn2)cc1OCC (stereo not drawn),inactive
17,CC1=CC(C)(C)N(C(=O)CSc2nnc(-c3ccccc3)o2)c2ccc(C)cc21,inactive
18,CC1=NN(c2cccc(Cl)c2)C(=O)C12CC(C)=C(C)CS2 (stereo not drawn),inactive
19,CCN(C(=O)COc1ccc(C(=O)c2ccccc2)cc1)c1ccccc1,inactive
20,CCOC(=O)[C@@H]1[C@H]2COc3ccc(Br)cc3[C@H]2N2C(=O)N(c3ccc(Cl)cc3)C(=O)[C@@]12C,inactive
21,CCOC(=O)C1(CCOc2ccccc2)CCN(Cc2cc(OC)c(O)cc2Cl)CC1,inactive
22,O=C1CC(c2ccccc2)=NN1c1ccc([N+](=O)[O-])cc1,inactive
23,Fc1ccc(Cn2nnnc2C(c2cccs2)N2CCCCCC2)cc1 (stereo not drawn),inactive
24,O=C(NCCCc1ccccc1)c1cc(COc2c(F)cccc2F)on1,inactive
25,Cc1ccc(-c2csc(NCCc3nc4cc(Cl)c(Cl)cc4n3CCOCCO)n2)cc1,inactive
26,CCCCOC(=O)CCCc1ccc([N+](=O)[O-])cc1[N+](=O)[O-],inactive

row,Structure (SMILES),inhibition
1,Cc1ccc(N2CCN(S(=O)(=O)c3ccc(F)cc3)CC2)c(C)c1,inactive
2,CCCCCn1c(=O)c(C(=O)OCC)c(Cl)c2ccccc21,inactive
3,CCOc1ccc2[nH]c(=O)c(CN(Cc3nnnn3CCc3ccccc3)CC3CCCO3)cc2c1 (stereo not drawn),inactive
4,COc1ccc(C(=O)Nc2ccccc2C(=O)N/N=C/c2ccccc2OC)cc1,inactive
5,Cc1ccc(C(=O)/C=C/c2c(C)nn(-c3ccccc3)c2Cl)cc1,inactive
6,CC1CCN(C(=S)c2ccc(-c3ccc(Cl)cc3Cl)o2)CC1,inactive
7,COCCN(C(=S)Nc1cccc(Cl)c1C)C(C)c1ccco1 (stereo not drawn),inactive
8,O=C(Cn1cc(C(=O)c2cccs2)c2ccccc21)NCc1cccs1,inactive
9,COc1ccc([N+](=O)[O-])cc1-c1nc2ccccc2nc1-c1ccccc1,inactive
10,Cc1ccc(OS(=O)(=O)c2ccc(-c3csc(C)n3)s2)c(C)c1,inactive
11,COc1cccc(COc2ccc(N(C)S(=O)(=O)c3ccccc3)cc2)c1,inactive
12,Cc1cc(Oc2ccc(Cl)cc2)nc(SCC(=O)c2ccccc2)n1,inactive
13,CCCCCC(O)c1cccc(OCc2ccc3ccccc3n2)c1 (stereo not drawn),70.5% (active)
14,C/C(=N\NC(=S)Nc1ccc(C)cc1)c1cc2ccccc2o1,inactive
15,Cc1[nH][nH]c(=O)c1C(c1ccc(-c2ccc(Cl)cc2)o1)c1c(C)[nH][nH]c1=O,38% (active)
16,CCc1nnc(NS(=O)(=O)c2ccc(NC(=S)NC(=O)/C=C/c3cccs3)cc2)s1,inactive
17,COc1ccc(OC)c(C(=O)c2coc3ccc(OC)cc23)c1,inactive
18,Cc1ccc2c(c1)N(C(=O)CCC(=O)N1CCc3ccccc3C1)CCO2,inactive
19,C=CCc1cc(S(=O)(=O)c2ccc(O)c(CC=C)c2)ccc1O,inactive
20,CCCCN(Cc1ccccc1)C(=O)C1CCN(Cc2sccc2C)CC1,inactive
21,CCC1=NN(C(=O)Cc2ccc([N+](=O)[O-])cc2)C(O)(c2ccc(Br)cc2)C1 (stereo not drawn),inactive
22,O=C(NNc1ccccc1Cl)C(O)(c1cccc(C(F)(F)F)c1)c1cccc(C(F)(F)F)c1,inactive
23,CCOc1cccc(OCCCOc2cccc3cccnc23)c1,inactive
24,O=C1c2ccccc2S(=O)(=O)N1CC(O)Cn1c2ccccc2c2ccccc21 (stereo not drawn),inactive
25,CC(C)C(=O)Nc1cccc(NC(=S)NC(=O)C(c2ccccc2)c2ccccc2)c1,inactive
26,CCCCNC(=S)N/N=C1\CCCCc2ccccc21,inactive

row,Structure (SMILES),inhibition
1,Cc1cccc(NC(=O)c2sc3nc4c(c(-c5ccco5)c3c2N)CCC4)c1,inactive
2,O=C1N=C2SCCN2/C1=C\c1c(Cl)cccc1Cl,inactive
3,CCOc1ccccc1NC(=O)C12CC3CC(C1)CC(c1ccc(C)cc1)(C3)C2,inactive
4,Clc1ccc(CSc2nnc(/C=C/c3ccccc3)o2)c(Cl)c1,inactive
5,Cc1[nH]c2ccccc2c1CCN(Cc1cccs1)C(=S)NC(C)(C)C,inactive
6,CCOC(=O)C(C)Sc1nc2ccccc2c(=O)n1CC1CCCCC1 (stereo not drawn),inactive
7,COc1ccccc1/C=C/C=N/n1c(-c2ccc(Cl)cc2Cl)n[nH]c1=S,inactive
8,O=C(Oc1ccc(Br)cc1C(=S)N1CCOCC1)c1cccc([N+](=O)[O-])c1,inactive
9,CCOc1ccccc1NC(=O)C1CCCN(S(=O)(=O)c2ccccc2)C1 (stereo not drawn),inactive
10,Cc1ccc(NC(=O)c2cc([N+](=O)[O-])ccc2Cl)c(O)c1,inactive
11,COc1ccc(OC)c(-c2csc(-c3cccs3)n2)c1,inactive
12,CCOc1ccc(CN(Cc2ccco2)C(c2cccs2)c2nnnn2C(C)(C)C)cc1 (stereo not drawn),inactive
13,CCOC(=O)N1CCN(C(=O)COc2ccc3oc4c(c3c2)CCCC4)CC1,inactive
14,CCOC(=O)Cc1cc(=O)[nH]c(=O)[nH]1,inactive
15,CC(C)N(C(=O)CSc1nc(COc2ccccc2)nc2ccccc12)C(C)C,inactive
16,Cc1onc(-c2ccc(Cl)cc2)c1-c1ccnn1S(=O)(=O)c1ccc(Cl)cc1,inactive
17,CCCC(=O)n1nc(NCc2ccc(OC)cc2)nc1NCc1ccc(OC)cc1,inactive
18,Cc1cc(C=O)c(C)n1-c1ccc(NC2CCCCC2)c([N+](=O)[O-])c1,inactive
19,Cc1cccc(N(C)C(=O)CN2C(=O)COc3ccc(S(=O)(=O)N4CCCCCC4)cc32)c1,inactive
20,COc1cc(NC(=S)NCCSc2ccc(C)cc2)cc(OC)c1,inactive
21,O=C(COC(=O)/C(=C/c1cccs1)c1cccs1)NCc1ccccc1Cl,inactive
22,CCCCCCCCCCOC(=O)Cn1c(COc2cccc(OC)c2)[n+](C)c2ccccc21,70% (active)
23,CCCOc1ccc2c3c(c(=O)oc2c1OCCC)CCC3,inactive
24,O=C(N/N=C/c1ccccn1)c1cccc(NC(=O)c2ccc(Cl)cc2)c1,inactive
25,O=C(NCc1ccccc1)C1=C[C@@H](C2CCCCC2)C[C@@H](OCc2ccc(CO)cc2)O1,inactive
